# Data from PubChem BioAssay (NCATS).
# “And” between values parts separate entries of the source, which are not always exact repeats. Equal values may be shown once. Records with an inconclusive call do not appear. The source made the active and inactive calls. Unless noted, the call rests on the fitted dose curve; in most records, active means well fitted curve in the direction sought with a large enough effect; inconclusive means small, poorly fitted or top-dose-only effect, or another doubt; inactive means no such curve, though single readings can be large; an effect the other way counts as inactive or inconclusive.
# Legend:
# [1] = qHTS Assay for Identifying Gametocytocidal Compounds (AID 743244);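 further: on the % scale 0 is the no-effect control and ±100 the full control effect; actives lower the fluorescent signal which means gametocytes are killed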; settings: P. falciparum 3D7 stage III-V gametocytes, alamarBlue, 72 h; max response: stronger effect = lower value
# Method in brief: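 A resazurin-based viability read-out was applied to mature P. falciparum gametocytes: 72 h compound treatment, then 24 h dye incubation, with falling fluorescence signalling gametocytocidal effect.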
# [2] = qHTS profiling for inhibitors of Plasmodium falciparum (3D7) proliferation (AID 743322);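 further: infected erythrocytes exposed to compound for 72 h before lysis; 100% = DMSO vehicle wells and 0% = 0.29 µM artemisinin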; settings: P. falciparum 3D7 proliferation; at 28.7 µM (top of the series) unless noted
# Method in brief: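 Erythrocytes infected with P. falciparum (0.3% parasitemia, 2.5% hematocrit) incubated with compounds 72 h at 37 C, 5% CO2. Lysis with saponin/Triton buffer containing SYBR Green I, overnight at room temperature in the dark; DNA fluorescence (485/535 nm) normalised to 0.29 uM artemisinin and DMSO.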
# [3] = qHTS profiling for inhibitors of Plasmodium falciparum (DD2) proliferation (AID 743323; call rule not given here); settings: lower = more inhibition; at 28.7 µM (top of the series) unless noted
# Method in brief: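 P. falciparum Dd2-infected erythrocytes (0.3% parasitemia, 2.5% hematocrit) exposed 72 h at 37 C, 5% CO2. Lysis with SYBR Green, overnight at room temperature, fluorescence 485/535 nm; normalized to 0.29 uM artemisinin and DMSO.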
# [4] = qHTS profiling for inhibitors of Plasmodium falciparum (HB3) proliferation (AID 743324); settings: Plasmodium falciparum HB3 blood-stage proliferation; at 28.7 µM (top of the series) unless noted;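 further: 100% = DMSO vehicle wells and 0% = artemisinin-treated control wells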
# Method in brief: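 P. falciparum HB3 grown in erythrocytes (0.3% parasitemia, 2.5% hematocrit final) with compound for 72 h at 37 C, 5% CO2. Parasite DNA detected by SYBR Green after saponin/triton lysis overnight; normalized to 0.29 uM artemisinin and DMSO.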
compound,measurement,setting,value
[O-][n+]1cccc(CO)c1,max response,[1],-4.23% (inactive)
NCC(=O)CCC(=O)O,max response,[1],0.855% (inactive)
OC[C@H]1O[C@@H](O[C@@H]2[C@@H](CO)O[C@](O)(CO)[C@H]2O)[C@H](O)[C@@H](O)[C@H]1O,max response,[1],-3.99% (inactive)
O=C(O)[C@@H]1CSCN1,max response,[1],-11.5% (inactive)
CC1(C)OC(=O)NC1=O,max response,[1],2.42% (inactive)
NC(=O)NC(=O)Cc1ccccc1,max response,[1],3.39% (inactive)
C[C@@H](O)[C@H](N)C(=O)O,max response,[1],6.39% (inactive)
CCCCN(CCCC)CC(O)c1cc(Cl)cc2c1-c1ccc(Cl)cc1/C2=C/c1ccc(Cl)cc1 (stereo not given),remaining parasite growth % (stronger effect = lower value),[2],0.77%
same,"activity, percent of control",[3],1.35%
same,"remaining proliferation (% of control), lower = more inhibition",[4],1.36%
CC(=O)NC(Cc1ccccc1)C(=O)O (stereo not given),max response,[1],-1.78% (inactive)
CC1(C)Oc2ccc(C#N)cc2[C@@H](N2CCCC2=O)[C@@H]1O,max response,[1],-8.5% (inactive) and 8.76% (inactive)
CCn1cc(C(=O)O)c(=O)c2cnc(N3CCNCC3)nc21,max response,[1],12.2% (inactive)
Cc1cc(O)cc2c1O[C@](C)(CCC[C@H](C)CCC[C@H](C)CCCC(C)C)CC2,max response,[1],-2.34% (inactive) and 0.0933% (inactive)
O=C(O)COc1nn(Cc2ccccc2)c2ccccc12,max response,[1],49.6% (inactive)
Cn1cc[nH]c1=S,max response,[1],-4.61% (inactive)
O=c1cc[nH]c(=O)[nH]1,max response,[1],17% (inactive)
Cc1cc2c(cc1S(N)(=O)=O)S(=O)(=O)CCC2,max response,[1],20.4% (inactive)
COc1ccc2[nH]c(S(=O)Cc3ncc(C)c(OC)c3C)nc2n1 (stereo not given),max response,[1],-2.18% (inactive)
C[C@H]1O[C@@H](n2cc(F)c(=O)[nH]c2=O)[C@H](O)[C@@H]1O,max response,[1],0.485% (inactive)
